In the library only some 7.5% were active in any assay of this set; here they are far more common.
Giardia FBPA inh – blocks Giardia fructose-bisphosphate aldolase activity | actives 0.71% (n = 290,000) | purified Giardia FBPA | Potency, µM (series often up to 59.6 µM), actives largely listed as inhibitors | A8B2U2; further: nearly all actives have a fitted effect of over 55% in size
Target sequence (A8B2U2 whole entry, looked up): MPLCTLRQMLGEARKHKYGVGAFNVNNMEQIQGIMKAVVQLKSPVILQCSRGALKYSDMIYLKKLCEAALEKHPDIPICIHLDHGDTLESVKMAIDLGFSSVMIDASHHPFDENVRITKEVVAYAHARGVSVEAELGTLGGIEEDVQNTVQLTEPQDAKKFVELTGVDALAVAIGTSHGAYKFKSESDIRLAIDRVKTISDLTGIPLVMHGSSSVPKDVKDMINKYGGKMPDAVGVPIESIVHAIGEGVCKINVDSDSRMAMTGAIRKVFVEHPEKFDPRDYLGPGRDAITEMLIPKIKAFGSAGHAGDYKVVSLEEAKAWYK
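Giardia FBPA (40 nM reagent) was preincubated 10 min at RT with compound (up to 57.5 uM final), then substrate plus GAPDH/TPI/NAD/arsenate coupling system with diaphorase/resazurin was added; resorufin fluorescence (525/598 nm) was read after 20 min.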
HCV inh – blocks hepatitis C virus; Potency, µM (highest dose often 41.8 µM), hits mostly inhibitors; Huh7.5.1 HCVcc-Cre infection, luciferase reporter, 44 h; actives 3.4% (n = 340,000)
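Compounds are dispensed onto cells plated 4 h earlier at 1,000 per well, with HCVcc-Cre virus (about 0.5 moi) added next. Following 44 h of culture, luminescent signal is measured for 15 sec after 15 min with substrate at room temperature.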
VACV Venus inh – vaccinia inhibition (Venus reporter). Vaccinia virus Venus reporter expression, fluorescence. Potency, µM (doses to about 36.5 µM), most hits filed as inhibitors. actives 0.46% (n = 330,000). AID 720580; calls by dose curve; tested in A549 cells; further: nearly all actives have a fitted effect of over 30% in size
FMDV antiviral – antivirals against foot and mouth disease virus | actives 1.2% (n = 410,000) | AID 1159524 | FMDV antiviral cell-based qHTS | Potency, µM (titrated, usually from 57.9 µM), usual class: inhibitors; calls by dose curve; tested in HEK293T cells; further: read-out not given here; nearly all actives have a fitted effect of over 45% in size
Vaccinia mCherry – inhibitors of vaccinia virus infection (mCherry reporter signal) | Vaccinia virus mCherry reporter infection, fluorescence | Potency, µM (highest dose often 36.5 µM), actives largely listed as inhibitors | actives 0.63% (n = 310,000) | AID 720579; calls by dose curve; tested in A549 cells; further: nearly all actives have a fitted effect of over 35% in size
HCMV antiviral – blocks human cytomegalovirus replication | actives 4.5% (n = 410,000) | AID 1259415 | HFF cells, HCMV-luciferase reporter, 72 h; hits give low values | activity change, negative = inhibition, % at 57.5 µM; in the data active means activity change below about -60%; inconclusive means no clear call, values can overlap the other calls; inactive means above about -39%
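Two-dose cell screen: HFF monolayers treated with compounds and infected with luciferase-expressing HCMV at 1 PFU/cell, 72 h at 37C, then lysed for luciferase measurement.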
Large screens that a line does not name were inactive. Unless noted, the call rests on the fitted dose curve; in most records, active means well fitted curve in the direction sought with a large enough effect; inconclusive means small, poorly fitted or top-dose-only effect, or another doubt; inactive means no such curve, though single readings can be large; an effect the other way counts as inactive or inconclusive.

O=P(O)(O)CN1CCNCCN(CP(=O)(O)O)CCNCC1	HCV inh inconclusive, HCMV antiviral -61 (no result: Giardia FBPA inh)
Cc1ccc(NC(=O)NNC(=O)C2CC(c3cccs3)=NO2)cc1 (stereo not given)	none
O=C(Nc1ccccc1-c1nc2ccccc2s1)c1ccc(F)cc1	none (no result: Giardia FBPA inh, HCV inh)
O=C(Nc1ccc2ccccc2c1)c1cn(-c2ccccc2)nc1-c1cccs1	HCV inh inconclusive, HCMV antiviral -60 (no result: VACV Venus inh, Vaccinia mCherry)
CCN(CC)CCOC(=O)c1ccc(NC(=O)c2cn(-c3ccccc3)nc2-c2cccs2)cc1	HCV inh 7.9µM
CCCC[C@@H]1C[C@H]1C(NC(=O)c1ccccc1)c1ccc(C(F)(F)F)cc1 (stereo not given in full)	none (no result: HCV inh, VACV Venus inh, FMDV antiviral, Vaccinia mCherry, HCMV antiviral)
Cc1ccc(S(=O)(=O)N(C)c2ccc(OC(C)C(=O)N(C)c3ccccc3)cc2)cc1 (stereo not given)	HCV inh 11µM (no result: Giardia FBPA inh)
COC(=O)C1=C(c2cccc(OCc3ccccc3)c2)C[C@@H]2CC[C@H]1N2C(=O)NCc1ccc(C(C)(C)C)cc1	HCV inh 25µM, VACV Venus inh inconclusive, Vaccinia mCherry inconclusive (no result: Giardia FBPA inh)
CCn1cc(C(=O)N[C@H](C(=O)NCCCn2ccnc2)C(C)C)c(=O)c2cc3c(cc21)OCO3	none
CN(C)c1ccc(NC(=O)c2cn(-c3ccccc3)nc2-c2cccs2)cc1	HCV inh inconclusive (no result: VACV Venus inh, Vaccinia mCherry)
Cn1cc(-c2cc3c(Nc4ccc(OC(F)(F)F)cc4)nccc3[nH]2)cn1	HCMV antiviral -65 (no result: Giardia FBPA inh, HCV inh, VACV Venus inh, FMDV antiviral, Vaccinia mCherry)
Cc1ccccc1/C=C/c1cc[n+](C)cc1	HCV inh inconclusive, HCMV antiviral inconclusive (no result: VACV Venus inh, Vaccinia mCherry)
CC1(C(=O)Nc2ccc3c(c2)OCCO3)CCC(=O)N1C1CC1 (stereo not given)	HCMV antiviral -100 (no result: Giardia FBPA inh, HCV inh)
CCOc1ccc(OCc2ccc(C(=O)N3N=C(C(F)F)CC3(O)C(F)F)o2)cc1 (stereo not given)	none (no result: VACV Venus inh, Vaccinia mCherry)
C=CC(=O)N1C/C(=C/c2ccc(F)cc2)C(=O)/C(=C\c2ccc(F)cc2)C1	HCV inh inconclusive, VACV Venus inh 7.9µM, FMDV antiviral 8.9µM, Vaccinia mCherry inconclusive, HCMV antiviral -100 (no result: Giardia FBPA inh)
COc1ccc(CCN2CN(S(=O)(=O)c3ccccc3)c3nc4ccccc4nc32)cc1OC	HCV inh inconclusive, HCMV antiviral -66
O=S(=O)(Nc1nc2ccccc2nc1Nc1ccc(N2CCOCC2)cc1)c1cc(Cl)ccc1Cl	HCV inh inconclusive (no result: VACV Venus inh, Vaccinia mCherry)
CC(Sc1nnc(-c2cccnc2)n1-c1ccccc1F)C(=O)N1CCCc2ccccc21 (stereo not given)	HCMV antiviral -65 (no result: VACV Venus inh, FMDV antiviral, Vaccinia mCherry)
Cc1cc(C)cc(NC(=O)C(C)N2Cc3ccccc3C2=O)c1 (stereo not given)	none (no result: Giardia FBPA inh, HCV inh)
CC1(C(=O)Nc2ccc3c(c2)OCCO3)CSCC(=O)N1C1CC1 (stereo not given)	none (no result: Giardia FBPA inh, HCV inh)
COc1ccc(CCN2CN(S(=O)(=O)c3ccccc3)c3nc4ccccc4nc32)cc1	none
CCOc1ccccc1C(=O)NC(C(=O)N(C)Cc1ccc2c(c1)OCO2)C(C)C (stereo not given)	HCV inh inconclusive, FMDV antiviral inconclusive, HCMV antiviral inconclusive (no result: Giardia FBPA inh)
Cc1ccc(-c2cn3c(n2)sc2cc(C(=O)NC4CCCc5ccccc54)ccc23)cc1 (stereo not given)	none (no result: Giardia FBPA inh, HCV inh, HCMV antiviral)
COC(=O)C1=C(c2cccc(OCc3ccccc3)c2)C[C@@H]2CC[C@H]1N2C(=O)NCc1cccc(OC)c1	HCV inh inconclusive, Vaccinia mCherry inconclusive (no result: Giardia FBPA inh)
COc1ccc(Nc2nccc3[nH]c(-c4cccc(F)c4)cc23)cc1	none (no result: Giardia FBPA inh, HCV inh, VACV Venus inh, FMDV antiviral, Vaccinia mCherry)
CCOc1ccc(OCC)c(NC(=O)Nc2ccc3c(c2)N(C)C(=O)CS3)c1	HCV inh inconclusive, FMDV antiviral inconclusive
NC(N)=N/N=C/c1cn(-c2ccccc2)nc1-c1cccs1	HCV inh inconclusive, FMDV antiviral inconclusive, HCMV antiviral -98 (no result: VACV Venus inh, Vaccinia mCherry)
C=CCn1cc(/C=C/c2cc[n+](C)cc2)c2ccccc21	HCV inh inconclusive, FMDV antiviral inconclusive, HCMV antiviral -96 (no result: VACV Venus inh, Vaccinia mCherry)
CCCC(C)(C)C(=O)N1CCC1(C)C(=O)Nc1ccc2c(c1)OCCO2 (stereo not given)	HCMV antiviral -66 (no result: Giardia FBPA inh, HCV inh)
CC(C)[C@H]1C(=O)O[C@H](C(C)C)C(=O)N(C)[C@@H](C(C)C)C(=O)O[C@H](C(C)C)C(=O)N(C)[C@@H](C(C)C)C(=O)O[C@H](C(C)C)C(=O)N1C	HCV inh inconclusive, VACV Venus inh inconclusive, FMDV antiviral 11µM, Vaccinia mCherry inconclusive (no result: HCMV antiviral)
C=CCn1c(C)c(/C=C/c2cc[n+](C)cc2)c2ccccc21	HCV inh inconclusive, FMDV antiviral inconclusive, HCMV antiviral -96
COc1ccc(NC(=O)NC[C@@H]2CC[C@@H](Cc3ccc(-c4ccccc4)cc3)O2)cc1	HCV inh 4.5µM (no result: Giardia FBPA inh)
CSc1ccccc1OCc1cc(C(=O)N2CCc3c(Cl)cccc3C2)no1	HCV inh 13µM, HCMV antiviral inconclusive
O=C(c1ccc(COc2ccc(Br)cc2)o1)N1N=C(C(F)F)CC1(O)C(F)F (stereo not given)	HCV inh inconclusive, VACV Venus inh inconclusive, FMDV antiviral 25µM, Vaccinia mCherry inconclusive
CSc1ccccc1OCc1cc(C(=O)N2CCc3[nH]cnc3C2c2ccccn2)no1 (stereo not given)	HCMV antiviral -60 (no result: Giardia FBPA inh)
COC(=O)C1=C(c2cccc(OCc3ccccc3)c2)C[C@@H]2CC[C@H]1N2C(=O)NCc1ccc(N(C)C)cc1	HCV inh 13µM, VACV Venus inh inconclusive (no result: Giardia FBPA inh)
CC(=O)c1ccc(NC(=O)C(C)Oc2ccc(N(C)S(=O)(=O)c3ccc(C)cc3)cc2)cc1 (stereo not given)	HCV inh 13µM (no result: Giardia FBPA inh, VACV Venus inh, Vaccinia mCherry)
COc1ccc(-c2nn(-c3ccccc3)cc2/C=N/N=C(N)N)cc1OC	HCV inh inconclusive, VACV Venus inh inconclusive, FMDV antiviral inconclusive, Vaccinia mCherry inconclusive, HCMV antiviral inconclusive
O=C(Nc1ccccc1-c1nc2ccccc2s1)c1cccnc1Cl	HCV inh 35µM
CC(=O)c1cccc(NC(=O)c2ccc(N(C)S(=O)(=O)c3ccc(C)cc3)cc2)c1	HCV inh inconclusive, FMDV antiviral inconclusive (no result: Giardia FBPA inh, VACV Venus inh, Vaccinia mCherry)
CCCC(C)(C)C(=O)N1CCC1(C)C(=O)Nc1ccc(OC)c(OC)c1 (stereo not given)	none (no result: Giardia FBPA inh, HCV inh)
O=C(Nc1ccccc1-c1nc2ccccc2s1)c1ccco1	HCV inh 4µM
CCOC(=O)N1CCC(NC(=O)c2cc(COc3ccccc3SC)on2)CC1	HCV inh 16µM
Cc1onc(-c2ccccc2)c1C(=O)OCC(=O)NCc1ccc(F)cc1	HCV inh inconclusive, FMDV antiviral inconclusive, HCMV antiviral inconclusive
CC(Oc1ccc(F)cc1)C(=O)Oc1ccc(N(C)S(=O)(=O)c2ccccc2)cc1 (stereo not given)	none (no result: Giardia FBPA inh)
CC(C)n1cc(/C=C/c2cc[n+](C)cc2)c2ccccc21	Giardia FBPA inh inconclusive, HCV inh 32µM, FMDV antiviral inconclusive, Vaccinia mCherry inconclusive, HCMV antiviral -95

Source: PubChem (National Center for Advancing Translational Sciences (NCATS))
